In ChEMBL document CHEMBL4513216, “Probing the Open Global Health Chemical Diversity Library for Multistage-Active Starting Points for Next-Generation Antimalarials” (ACS Infect Dis, 2020):
The campaign covered roughly 65,000 compounds. About 2,100 (3.2%) showed an effect of 50% or more. The median lay at about -52%. The list comes from a sample in which strong results are over-represented; it also holds similar structures and randomly drawn compounds.

system: Plasmodium falciparum; assay: Screen against P. falciparum Asexual Blood Stage (ABS), at 5uM; type: functional, Dd2; conditions: tested at 5 uM

| Compound | INHIBITION [%] |
| --- | --- |
| c1ccc(CO[C@@H]2C[C@H]3CN(c4ncccn4)CCN3C2)nc1 | -38.6 |
| c1ccn2c(C3CCCN(c4ncnc5c4CCNC5)C3)nnc2c1 (stereo unspecified) | 76.2 |
| COCC(=O)N1CC[C@H]2[C@H]1CCN2CC(C)C | -34.8 |
| CC(C)(C)c1cc(=O)[nH]c(C2(N)CCCC2)n1 | -59.9 |
| COCCN1C[C@@H]2[C@@H](OC)CCN(Cc3ccncc3)[C@@H]2C1 | 24.3 |
| O=c1c2ccccc2cnn1Cc1cncn1C1CC1 | -100 |
| Cc1ccc2nc(C)cc(C(=O)N[C@H]3COC[C@@H]3N3CCOCC3)c2c1 | -169 |
| CC(C)(C)C(=O)NCCNCc1ccc(Cl)c2cccnc12 | 77.7 |
| COc1cc(CN(CCCN(C)C)Cc2ccccn2)cc2c1OCO2 | 80.6 |
| Cc1cccc(CN2CCC(NCC3CNc4cc(C)nn4C3)CC2)c1 (stereo unspecified) | 86.5 |
| Cc1nc(NCc2ccco2)nc2c1COCC21CCNC1 (stereo unspecified) | 21.7 |
| O=C(O)[C@@H]1CN(CC(=O)N2CCCCCC2)C[C@H]1c1ccc(F)cc1 | -66.2 |
| CC(C)COC(=O)N1CCC2(CCNC2)C1 (stereo unspecified) | -93.7 |
| CSc1ccc(-c2nc(CN3CCC(CN)C3)c(C)o2)cc1 (stereo unspecified) | 83.05 |
| CC(NCC1(N(C)C)CCOCC1)c1ccc(Cl)cc1 (stereo unspecified) | 74.6 |
| Cc1cc(CN2CC[C@H]3C[C@@H](c4nc(C5CC5)cs4)O[C@@H]3C2)no1 | 6.98 |
| Cc1csc(CN2CC[C@H]3C[C@H](C)O[C@@H]3C2)n1 | -59.9 |
| CC(Cn1ccnc1)NCc1csc2c1CCCC2 (stereo unspecified) | 22.3 |
| O=C(c1ccco1)N1CCN2C[C@H](OCc3cccnc3)C[C@H]2C1 | -180 |
| COc1ccc(CCNCc2ccco2)cc1OC | 5.79 |
| O=C(C1CCOCC1)N1C[C@H]2CNC[C@H]2C1 | 52.6 |
| Cn1ccnc1CN1CC2(CCN(Cc3ccncc3)C2)C1 | -45.8 |

| Compound | INHIBITION [%] |
| --- | --- |
| FC(F)CN1CCOC(Cn2cccn2)C1 (stereo unspecified) | -69.4 |
| CSc1ccccc1C(=O)C1CCCN(Cc2ccccn2)C1 (stereo unspecified) | -41.1 |
| COc1c(Br)cc(Br)cc1CNC(C)Cn1cccn1 (stereo unspecified) | 17.9 |
| Cc1sc2nc(CCN)nc(N(CCN(C)C)CC3CCCO3)c2c1C (stereo unspecified) | 70.2 |
| Cc1ccc(CN2CC3(CCN(C(=O)c4cccnc4)C3)C2)o1 | -143 |
| OCCN1CCC(F)(F)C2(CCN(c3cccnc3)C2)C1 (stereo unspecified) | -46.2 |
| COc1cccc(CNC(C)c2ccc(-n3ccnc3)cc2)c1O (stereo unspecified) | 79.5 |
| CN(C)CCN(C)C[C@H]1CN2CC[C@H]1C[C@@H]2CNC(=O)Nc1ccsc1 | -49.3 |
| c1cc(CN2CCSC3(CCCCC3)C2)no1 | -170 |
| c1ccc(CN2CCCC3(CCN(CC4CCCO4)CC3)C2)nc1 (stereo unspecified) | 15.1 |
| COCCN1CCc2cc(C(=O)NC(C)C)c(NCC(C)C)nc2CC1 | 78.9 |
| Cc1n[nH]c2c1C(c1ccc(F)cc1)SCC(=O)N2 (stereo unspecified) | -4.37 |
| Cc1nocc1C(=O)N1CCOC2(COCCN(C(C)C)C2)C1 (stereo unspecified) | -62.3 |
| CCC(=O)N1CCC2(CC1)C(=O)N(Cc1cccnc1)CCN2C | 0.961 |
| Cc1cc(CN2CCO[C@H]3[C@H](OCc4csc(C)n4)CC[C@@H]32)no1 | -73.3 |
| O=C(N1CCOCC1)N1CCCC2(CCCNC2)C1 (stereo unspecified) | -45.8 |
| Cc1noc([C@@H]2C[C@H]3OCC[C@H]3N(C(C)C)C2)n1 | -89.1 |
| COc1cc(C2SCC(=O)Nc3[nH]ncc32)c(OC)c2c1OCO2 (stereo unspecified) | -118 |
| O=C(CCN1CCCC1c1cccc2c1OCCO2)N1CCCCC1 (stereo unspecified) | 73.2 |
| c1csc(CN2CC[C@H]3C[C@H](c4ccncn4)O[C@@H]3C2)c1 | -71.5 |
| Cc1ccc([C@]2(O)CC[C@H]3CN(Cc4cc(C)c(O)c(C)c4)C[C@H]32)nc1 | 74.6 |
| CC(C)c1ocnc1C(=O)N1CCC2(CC1)OCCO2 | -39.3 |

| Compound | INHIBITION [%] |
| --- | --- |
| Clc1cccc2c3c([nH]c12)CCN(Cc1cc2n(n1)CCNC2)C3 | 79.1 |
| O=C1CSC(c2ccsc2)c2sccc2N1 (stereo unspecified) | -15.7 |
| Cc1nc(-c2ccc(F)c(F)c2)cc(C2CCNCC2)n1 | 84.1 |
| COc1ncccc1CN1C[C@@H]2COC[C@]2(CNS(C)(=O)=O)C1 | -44.2 |
| Cc1nc(CN2CCCC3(CCN(c4cccnc4)C3=O)C2)cs1 (stereo unspecified) | -34.3 |
| NC(=O)N1C[C@H]2CN(Cc3nccs3)C[C@H]2C1 | -12 |
| CN(C)[C@@H]1CN(C(=O)Cc2cccc(F)c2)[C@@H]2CCCO[C@H]12 | 24.8 |
| CC(C)(C)C(=O)NS(=O)(=O)c1ccc(C#N)c(C(F)(F)F)c1 | -87.2 |
| CNC(=O)C1CCC2(CCNCC2)C1 (stereo unspecified) | -92 |
| Cc1oc(-c2ccco2)nc1CC(=O)N1CCN(CC(C)O)CC1 (stereo unspecified) | -65.7 |
| O=C(c1c[nH]cn1)N1CCC(F)(F)C2(CCN(c3cccc(F)c3)C2)C1 (stereo unspecified) | 86.2 |
| O=C(Nc1cccnc1)[C@H]1CN(Cc2ccco2)C[C@H]2OCC[C@@H]12 | -115 |
| CC(O)CN1CCC(CNCc2cccc(OC(F)(F)F)c2)CC1 (stereo unspecified) | 80.1 |
| C[C@@H]1CN(C2CCOC2)C[C@]12CCN(c1cccnc1)C2=O (stereo partly specified) | -78.9 |
| NC1CCc2nc(-c3cccnc3)nc(Nc3ccc(F)cc3)c2C1 (stereo unspecified) | 87.1 |
| CC(C)NC(=O)C1CCC2(CCNCC2)C1 (stereo unspecified) | -81.9 |
| Cc1ccnc(OC[C@@]23CCO[C@@H]2CCN(C2CCC2)C3)n1 | -9.15 |
| CCCn1nc(C)c(-c2cncn2CC2(N(C)C)CCC(C)CC2)c1C (stereo unspecified) | 70.3 |
| Cc1ccc(CN2C[C@@H]3CCN(Cc4cccnc4)C(=O)[C@H]3C2)s1 | -93.5 |
| CC(C)(C)c1cn(C[C@H]2CC3CCN2C[C@@H]3C(=O)NC2CC2)nn1 (stereo partly specified) | -148 |
| CN(C)C(=O)CN1CCC2(CCCN(Cc3cccnc3)C2)C1=O (stereo unspecified) | -34 |
| Nc1nc(N)c2c(n1)OC1(COCCN(Cc3nccs3)C1)C2 (stereo unspecified) | -134 |
